Only some compounds are listed: those with a hit (about 4.6% of all), similar ones and a draw of the others.
D1 antagonist – Antagonist of Human D 1 Dopamine Receptor: qHTS. D(1A) dopamine receptor (Homo sapiens), P21728. HEK293 TREx D1 cells, calcium flux, dopamine EC80; stronger effect = lower value. activity change, negative = inhibition, % at 10 µM. 3.2% of 360,000 active. AID 504652, 2011; in the data active = activity change below about -30%; note: % is set by controls: 0 for no effect and ±100 for the full control effect
Target sequence (P21728 whole entry, looked up): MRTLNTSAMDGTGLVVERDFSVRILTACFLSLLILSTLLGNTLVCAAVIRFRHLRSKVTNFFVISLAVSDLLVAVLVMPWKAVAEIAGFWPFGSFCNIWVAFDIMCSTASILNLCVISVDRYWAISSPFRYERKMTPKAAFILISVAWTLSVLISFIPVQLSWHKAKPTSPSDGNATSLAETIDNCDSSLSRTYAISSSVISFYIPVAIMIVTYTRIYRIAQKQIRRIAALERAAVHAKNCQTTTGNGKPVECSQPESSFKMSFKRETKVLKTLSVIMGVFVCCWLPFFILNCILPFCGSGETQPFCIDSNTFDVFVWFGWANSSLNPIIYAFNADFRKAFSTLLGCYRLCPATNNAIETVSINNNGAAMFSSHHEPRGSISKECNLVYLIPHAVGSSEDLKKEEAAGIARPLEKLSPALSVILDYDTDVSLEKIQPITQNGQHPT
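Tetracycline-induced HEK293 Trex D1 cells, force-coupled to calcium, dye-loaded; compounds added and read 180 s, then EC80 dopamine added and calcium flux tracked kinetically another 180 s.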
TRHR ag – qHTS for Small Molecule Agonists and Allosteric Enhancers of Human TRH Receptor: Primary Screen for Agonists; activation, % at 2 µM; TRHR cells, calcium flux fluo-8, FDSS agonist mode; 0.18% of 360,000 active; Thyrotropin-releasing hormone receptor (Homo sapiens), P34981; note: 0% is about no effect
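TRHR-expressing cells, plated overnight in medium with 10% serum, were loaded with fluo-8 calcium dye at room temperature. After a 10 s baseline, library compound was pin-added and calcium release was recorded kinetically (ex 480/em 530) as agonist response.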
D1 ag – Allosteric Agonists of the Human D1 Dopamine Receptor: qHTS; activation, % at 2 µM; HEK293 T-REx D1 cells, calcium flux, agonist mode; D(1A) dopamine receptor (Homo sapiens), P21728; 1% of 360,000 active; note: 0% is about no effect
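Agonism was scored from calcium flux recorded over 180 s (1 read/s) after pintool compound addition, following a 10-cycle baseline. Cells were inducible force-coupled HEK293 TREx D1, plated overnight at 30 C and loaded with no-wash calcium dye.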
D1 PAM – Potentiators of Human D1 Dopamine Receptor: qHTS; HEK293 TREx D1 cells, calcium flux, dopamine EC20 potentiation; potentiation, % at 10 µM; 0.036% of 360,000 active; AID 504651, 2011; in the data active = potentiation above about 30%; note: 0% is about no effect
TRHR enhancer – qHTS for Small Molecule Agonists and Allosteric Enhancers of Human TRH Receptor: Primary Screen for Enhancers | Thyrotropin-releasing hormone receptor (Homo sapiens), P34981 | TRHR cells, fluo-8 calcium fluorescence, EC20 TRH enhancement | enhancement, % at 2 µM | 0.66% of 360,000 active; in the data active = enhancement above about 30%; note: 0% is about no effect
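TRHR-expressing cells loaded with fluo-8 calcium dye were read kinetically (ex 480/em 530) during compound addition, then stimulated with an EC20 of TRH (10 nM final). Enhancement of the Gq-mediated intracellular calcium response was scored.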
Starred values were filed as active, the others as inactive; . = no result given; ! = not active in a repeat. Cut-off read from the data, not from the text of the source, unless noted: active = activation above about 30%; inactive = the rest.

SMILES	D1 antagonist	TRHR ag	D1 ag	D1 PAM	TRHR enhancer
COc1ccc(C)cc1NC(=O)C(Sc1nnnn1C)c1ccccc1 (stereo unspecified)	5	0	0	0	-7
Cc1cccc(C)c1NC(=O)CNC(=O)c1cncc(Br)c1	-4	1	1	1	-14
O=C(O)CCN1c2ccccc2Sc2ccccc21	13	-1	3	1	-8
N#Cc1c2c(c(NCCCN3CCOCC3)n3c1nc1ccccc13)CCC2	-17	-1	-1	2	-6
Cc1ccc(NC(=O)Cn2cc(C(=O)C3CC3)c3ccccc32)c(C)c1	0	1	-2	-3	36*!
COc1ccc2nc(NC(=O)c3nc(S(=O)(=O)Cc4cccc(C)c4)ncc3Cl)sc2c1	-31*	0	1	-2	-7
CC1CCCN(C(=O)Cn2c(=O)oc3cc(S(=O)(=O)N4CCCCC4)ccc32)C1 (stereo unspecified)	27	0	1	4	-3
COc1ccc2oc(=O)c(C(=O)N3CCN(c4ccccc4)CC3)cc2c1	-41*	-1	0	-1	-6
CCOC(=O)NC1c2ccccc2Oc2ccccc21	-33*	-1	0	-2	-1
CCOc1ccc(OCCC(=O)OCC(=O)N2CCN(S(=O)(=O)c3ccc(Cl)cc3)CC2)cc1	-32*	2	8	-6	7
COc1cccc(N(CC(=O)Nc2cccc(C(C)=O)c2)S(C)(=O)=O)c1	-6	0	5	-4	1
CCCCOc1ccc(C(=O)NNC(=O)C2C3CCC(C3)C2C(=O)O)cc1 (stereo unspecified)	3	0	1	4	0
O=C(Nc1nnc(S(=O)(=O)N2CCCCC2)s1)c1cccc(Br)c1	-5	1	30*	-4	-1
O=C1Cc2cc(NS(=O)(=O)c3ccc([N+](=O)[O-])cc3)cc3c2N1CCC3	-32*	-1	1	-2	-2
CC(C)CCNC(=O)CCS(=O)(=O)c1cccc2nonc12	0	0	6	0	-1
CCOc1ccc(-n2c(=O)[nH]cc(C(=O)N3CCCc4ccccc43)c2=O)cc1	-1	0	1	0	-1
O=C(O)c1nnn(-c2ccc([N+](=O)[O-])cc2)c1-c1ccccc1	-42*	0	0	-4	0
Cc1ccc(S(=O)(=O)c2nc(-c3ccccc3F)oc2N2CCCCC2)cc1	-2	-2	4	-4	4
CN1CCc2ccccc2Cc2[nH]c3ccccc3c2CC1	-107*	0	-1	-7	1
Cc1ccc(NC(=O)CN2CCOCC2)cc1C	-40*	0	8	-2	3
CC(NC(=O)c1cccc(S(=O)(=O)N2CCN(C)CC2)c1)c1ccc(Cl)cc1Cl (stereo unspecified)	-45*	0	16	-5	-8
CC(=O)Nc1ccc(S(=O)(=O)Nc2ccc(-c3cn4c(C)csc4n3)cc2)cc1	-11	0	0	-3	-1
Cc1cccc(S(=O)(=O)c2cn(C)c3cc(N4CCN(c5ccccc5)CC4)c(F)cc3c2=O)c1	-1	0	4	0	32*
CC(C)Cc1nnc(NC(=O)C2=COCCO2)s1	17	1	2	-2	-2
C/C(=N\NC(=O)COc1cccc(Br)c1)c1ccc2c(c1)OCCO2	-18	0	3	-6	29
SMILES	D1 antagonist	TRHR ag	D1 ag	D1 PAM	TRHR enhancer
O=C(NC(=S)N1CCCCCC1)c1ccccc1	0	0	-1	-4	-7
Cc1ccc(C2NC(c3ccc(C)cc3)C(C)C(=O)C2C)cc1 (stereo unspecified)	12	-1	4	1	-6
O=C(COC(=O)COc1cccc(F)c1)NCCC1=CCCCC1	-32*	1	0	-4	17
O=C(COC(=O)C12CC3CC(CC(O)(C3)C1)C2)Nc1ccc(Cl)cc1F	-4	-1	0	2	-3
N#C/C(=C(/O)c1ccc2c(c1)OCO2)c1nc2cc(C(F)(F)F)ccc2s1	-41*	-1	15	-3	-6
O=C(O)c1ccccc1C(=O)c1cccc2ccccc12	-37*	0	0	-10	7
C=CCn1c(CCc2ccccc2)nnc1SCC(N)=O	-3	0	1	-6	32*
c1ccc(-c2nc(Sc3ncnc4c3cnn4-c3ccccc3)n[nH]2)cc1	-7	0	3	-1	-12
CSCCC(NC(=O)c1ccccc1)C(=O)N1CCN(C(c2ccccc2)c2ccccc2)CC1 (stereo unspecified)	-3	1	3	-7	0
O=C(NCCOC(=O)c1ccc(C(=O)OCCNC(=O)c2ccccc2)o1)c1ccccc1	-10	0	5	2	-4
Cc1ccc(C(=O)NCc2ccccc2CN2CCCC2)cc1S(=O)(=O)N1CCOCC1	-22	0	0	-20	0
CC1CC(C)CN(CCOc2cccc(Cl)c2Cl)C1 (stereo unspecified)	-35*	0	6	-5	-2
Cc1ccc(C)c(OCCC(=O)OCC(=O)NC(=O)NC2CCCC2)c1	-36*	0	6	-5	-7
Nc1c(C(=O)NCc2ccccc2)nnn1Cc1ccccc1	4	1	9	.	34*
CCc1cc2c(=O)[nH]c(Cc3ccccc3)nc2s1	-3	0	2	-1	-2
COc1ccc(/C=C2\SC(=O)N(CCNC(=O)C3CC4C=CC3C4)C2=O)cc1 (stereo unspecified)	1	0	5	-7	-4
COc1ccc(-c2noc(N3CCC(C(=O)Nc4ccc(OC)cc4OC)CC3)n2)cc1	-31*	0	9	-14	2
COc1ccc(Br)cc1CN(C)CC(=O)Nc1cc(Cl)ccc1Cl	-31*	1	6	2	0
COc1ccc(C)cc1NCc1cc(=O)oc2cc(-c3ccccc3)c(O)cc12	-30*	1	2	-1	1
Cc1c(C)c2ccc(OC3CCCCC3=O)cc2oc1=O (stereo unspecified)	6	-1	3	1	-4
CC(=O)Nc1ccc(S(=O)(=O)NCC2CCC(C(=O)NCc3ccccc3Cl)CC2)cc1 (stereo unspecified)	-5	0	1	-3	-9
CN(C)S(=O)(=O)c1ccc2c(c1)N(CC(=O)NCc1cccc(Br)c1)C(=O)CS2	-14	-1	5	4	-2
